# Laboratory results reported in PubChem BioAssay.
# The source made the active and inactive calls. Unless noted, no rule for the calls is given here.
# Columns and labels:
# [1] = tested on: Wnt5a (protein binding on small-molecule microarray); test: Wnt5a binders on small-molecule microarray, primary screen, biophysical, 635/667 nm fluorescence (AID 1142); settings: 635 nm fluorescence, higher = more signal;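 also: fluorescence read at 667 nm with signal to noise per printed feature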
# [2] = cell viability in Huh7 cells, primary screen, cytotoxicity control for HCV replication inhibitor project, CellTiter-Glo luminescence, basal, 48 h (AID 1143); settings: Huh7 HCV replicon, higher = more signal, called active from +8 up or from −8 down;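 also: Huh7 hepatoma cells carrying a hepatitis C replication reporter with no stimulus; test concentration not given here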
# [3] = P. aeruginosa biofilm formation inhibitors, primary screen, PAO1 strain, BacTiter-Glo luminescence, LB-PBS (AID 1144); settings: 12 h, higher = more signal
# [4] = CREB reporter modulators without forskolin, primary screen, cell-based, PC12, CRE-LacZ reporter, unstimulated (AID 1145); settings: no forskolin, luminescence, 4.5 h, higher = more signal, called active from +8 up or from −8 down
# [5] = CREB reporter modulators under forskolin, primary screen, cell-based, PC12, CRE-LacZ reporter, forskolin-stimulated (AID 1146); settings: luminescence, 4.5 h, higher = more signal, called active from +8 up or from −8 down;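 also: PC12 cells with 6xCRE LacZ reporter stimulated by forskolin 10 µM; beta-galactosidase reporter signal reflecting CREB driven transcription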
# [6] = target: Streptavidin (Streptomyces avidinii) (UniProt P22629); test: streptavidin binders on small-molecule microarray, primary screen, artefact control for SMM compound annotation, biophysical, 635/667 nm fluorescence (AID 1147); settings: streptavidin binding, higher = more signal;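 also: signal reflects streptavidin binding to arrayed compounds as a control protein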
# Chain of Streptavidin (Streptomyces avidinii) (P22629 whole entry, looked up): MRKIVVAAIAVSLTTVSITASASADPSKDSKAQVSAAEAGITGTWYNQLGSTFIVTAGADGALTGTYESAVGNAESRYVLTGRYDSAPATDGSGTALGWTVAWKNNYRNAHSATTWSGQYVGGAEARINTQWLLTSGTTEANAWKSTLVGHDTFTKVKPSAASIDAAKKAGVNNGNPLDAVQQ
# [7] = small-molecule binders of probe aInhba, primary screen, biochemical, small-molecule microarray, 635/667 nm fluorescence (AID 1148); settings: higher = more signal;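 also: score merges 667nm spot fluorescence with signal-to-noise for antibody binding to printed compounds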
# Torsin-1A (Homo sapiens) [8] = target: Torsin-1A (Homo sapiens) (UniProt O14656); test: torsin A binders from cell lysate, primary screen, small-molecule microarray, wild-type, 635/667 nm (AID 1149); settings: COS7 hTOR1A-WT lysate, 635 nm fluorescence, higher = more signal
# Chain of Torsin-1A (Homo sapiens) (O14656 whole entry, looked up): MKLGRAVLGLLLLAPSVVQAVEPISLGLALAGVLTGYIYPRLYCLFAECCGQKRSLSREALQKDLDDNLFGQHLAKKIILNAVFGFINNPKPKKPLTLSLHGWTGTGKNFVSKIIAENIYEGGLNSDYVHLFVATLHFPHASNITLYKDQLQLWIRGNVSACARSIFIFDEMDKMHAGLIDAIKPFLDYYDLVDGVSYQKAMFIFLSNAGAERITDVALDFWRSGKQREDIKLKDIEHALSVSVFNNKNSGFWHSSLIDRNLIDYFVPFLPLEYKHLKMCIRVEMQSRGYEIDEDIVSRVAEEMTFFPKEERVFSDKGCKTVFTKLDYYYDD
# Torsin-1A (Homo sapiens) [9] = target: Torsin-1A (Homo sapiens) (UniProt O14656); test: small-molecule binders of mutant TOR1A in lysate, primary screen, cell lysate, small-molecule microarray, COS7 lysate, 635/667 nm fluorescence (AID 1150); settings: COS7 hTOR1A mutant lysate, 635 nm fluorescence, higher = more signal;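 also: score pools 667 nm emission and signal to noise measuring lysate protein binding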
# [10] = tested on: Sonic hedgehog protein (Shh); test: small-molecule binders of Shh protein, primary screen, biochemical, small-molecule microarray, 635/667 nm fluorescence (AID 1151); settings: small-molecule microarray binding, 635 nm fluorescence; higher = more signal;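 also: Shh protein binding to compounds spotted on small-molecule microarray slides; score combines spot fluorescence intensity with signal-to-noise across triplicate slides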
SMILES,composite z-score [1],z-score [2],z-score [3],z-score [4],z-score [5],composite z-score [6],composite z-score [7],composite z-score (Torsin-1A (Homo sapiens) [8]),composite z-score (Torsin-1A (Homo sapiens) [9]),composite z-score [10]
CCN1C(=O)[C@H]2[C@H]3[C@H](O)[C@H](O)CC(=NOC[C@@H](C)[C@H](OCc4ccccc4)C(C)C)[C@@H]3CC[C@H]2C1=O,0.0339,-0.994 (inactive),0.683 (inactive),0.513 (inactive),0.435 (inactive),0.251,-0.0458,0.221,1.05,0.119
COc1cccc([C@H]2Oc3ccc(OC)cc3C(=NO[C@H](C)c3cn([C@@H]4COC[C@H]4O)nn3)[C@@H]2O)c1,-0.104,-2.16 (inactive),-0.302 (inactive),6.84 (inactive),0.258 (inactive),1.44,-0.182,-0.102,-0.119,-0.223
CN1C(=O)C2C=CC(C(O)c3ccc(I)cc3)N(NC(=O)OC(C)(C)C)C2C1=O (stereo not given),0.0527,0.6 (inactive),0.155 (inactive),-0.515 (inactive),0.699 (inactive),0.323,0.274,-0.042,0.447,-0.436
CCOC(=O)C[C@H]1[C@H](OC(=O)c2cc3ccccc3oc2=O)[C@@H](NC(=O)c2ccc3ccccc3n2)c2cc(OCCCO)ccc2N1C(=O)c1ccccc1,0.537,-2.98 (inactive),0.287 (inactive),11.9 (active),0.576 (inactive),0.28,0.0345,0.354,1.37,0.574
CC(C)=CCCC(C)=CCON=C1[C@H]2CCn3c(=O)n(Cc4cc5c(cc4Cl)OCO5)c(=O)n3[C@H]2[C@H](O)[C@@H]2O[C@H]12,0.0888,0.148 (inactive),0.138 (inactive),0.336 (inactive),0.392 (inactive),0.813,-0.128,1.62,0.718,0.563
CC1(C)OCC(C(O)C2=CCCCC2=O)CO1 (stereo not given),0.24,0.956 (inactive),-0.432 (inactive),-0.431 (inactive),0.476 (inactive),0.412,-0.133,0.429,0.803,1.5
CC(C)[C@@H](OCc1ccccc1)[C@H](C)C=NO[C@H](C)c1cn([C@H](CO)Cc2ccccc2)nn1,0.231,-1.28 (inactive),0.403 (inactive),0.987 (inactive),-0.437 (inactive),0.808,-0.126,0.353,1.15,0.29
C=C(/C(=C/C[C@H](OC(C)=O)c1ccc(OCCO)cc1)c1cnc2ccccc2c1)C(C)C,0.826,-2.51 (inactive),-1.37 (inactive),2.06 (inactive),-0.586 (inactive),0.868,-0.108,0.55,1,2.21
CC(=O)OC[C@H]1O[C@@H](ON=C(C)CCN2CCc3nc(-c4ccccc4)c(-c4ccccc4)cc3C2)[C@H](OC(C)=O)[C@@H](OC(C)=O)[C@@H]1OC(C)=O,0.344,-0.228 (inactive),0.305 (inactive),1.41 (inactive),0.0789 (inactive),0.65,0.134,0.054,0.257,1.12
COc1ccc(O[C@@H]2[C@H](O)CO[C@H]2C=CC#Cc2ccccc2)cc1,-0.02,0.163 (inactive),0.995 (inactive),0.201 (inactive),0.415 (inactive),-0.31,-0.0762,0.23,0.286,0.332
Cc1cc2c(nc1C)CCCN2CC(C)ON=C1[C@H]2CCn3c(=O)n(-c4ccccc4)c(=O)n3[C@H]2[C@H](O)[C@@H]2O[C@H]12 (stereo not given in full),0.337,0.357 (inactive),-0.258 (inactive),0.415 (inactive),0.533 (inactive),0.196,0.0301,-0.0339,0.246,1.03
CC(C)(C)N1C(=O)[C@H]2[C@H]3[C@H](O)[C@H](O)CC(=NO[C@@H]4O[C@H](CO)[C@@H](O)[C@H](O)[C@H]4O)[C@@H]3CC[C@H]2C1=O,0.324,-2.45 (inactive),0.0108 (inactive),0.518 (inactive),0.217 (inactive),-0.223,0.0051,0.217,0.254,1.53
Cc1ccc(S[C@]2(C(=O)O)CC(=O)N(Cc3ccccc3)[C@@H]2c2ccc(CO)cc2I)cc1,-0.405,-1.32 (inactive),0.116 (inactive),1.97 (inactive),1.63 (inactive),0.556,-0.0963,-0.995,-0.604,-0.41
CCCNC(=O)OC[C@H]1O[C@H](CCON=CC[C@@H]2C=C[C@H](OC(C)=O)[C@@H](COC(C)=O)O2)C=C[C@@H]1Oc1ccc(OC)cc1,0.371,0.0377 (inactive),0.348 (inactive),0.345 (inactive),0.391 (inactive),0.0822,-0.128,-0.475,0.0275,0.535
CO[C@@H]1COC(=O)CC=C[C@@H](C)[C@@H]2C=C[C@H](O)[C@@H](COC(=O)CCC[C@H]1C)O2,0.0796,-0.493 (inactive),0.0169 (inactive),-2.36 (inactive),-1.91 (inactive),1.35,-0.118,0.858,1.6,1.55
O=C1[C@H]2[C@H]3[C@H](O)[C@H](O)CC(=NOC[C@@H](O)COCc4ccco4)[C@H]3CC[C@H]2C(=O)N1Cc1ccc2c(c1)OCO2,0.138,-0.012 (inactive),2.01 (inactive),-0.657 (inactive),0.0952 (inactive),-0.405,-0.162,3.53,3.17,2.03

SMILES,composite z-score [1],z-score [2],z-score [3],z-score [4],z-score [5],composite z-score [6],composite z-score [7],composite z-score (Torsin-1A (Homo sapiens) [8]),composite z-score (Torsin-1A (Homo sapiens) [9]),composite z-score [10]
O=C1[C@H]2[C@H]3[C@H](O)[C@H](O)CC(=NOCc4ccccc4)[C@@H]3CC[C@H]2C(=O)N1Cc1ccccc1,-0.0408,0.0627 (inactive),0.76 (inactive),0.155 (inactive),0.663 (inactive),0.336,-0.128,-0.0549,0.282,0.84
C=CC[C@@H]1C=C[C@H](ON=C[C@@H](OC)[C@H](C)C=CCC(=O)OC)[C@@H](CO)O1,0.313,0.669 (inactive),0.0583 (inactive),-0.957 (inactive),-0.385 (inactive),-0.259,0.157,0.434,0.352,0.224
COCCCNC(=O)[C@@]1(Sc2ccc(C)cc2)CC(=O)N(Cc2ccccc2)[C@@H]1c1ccc(CO)cc1I,0.129,-1.25 (inactive),0.501 (inactive),-0.232 (inactive),1.48 (inactive),-0.684,0.106,0.234,0.0773,-0.772
Cn1cccc1C(O)C1C=CC2C(=O)NC(=O)C2N1Nc1ccccn1 (stereo not given),0.0956,-3.04 (inactive),0.465 (inactive),-0.326 (inactive),0.583 (inactive),0.126,-0.231,0.3,0.197,0.64
O=C1O[C@@H](c2ccccc2)[C@@H](c2ccccc2)N2[C@@H](c3ccc(OCCO)cc3)[C@]3(C(=O)Nc4ccccc43)[C@@H](C(=O)N3CCN(c4ncccn4)CC3)[C@H]12,0.22,-0.704 (inactive),0.349 (inactive),0.865 (inactive),3.05 (inactive),0.557,0.175,0.403,0.94,1.14
COC(=O)C1=CCC(c2cccc(Cl)c2)O1 (stereo not given),-0.241,-4.35 (inactive),-1.52 (inactive),0.388 (inactive),-0.551 (inactive),-0.0713,0.0742,0.0026,-0.58,-0.534
O=C1C[C@@H](O)[C@@H](O)[C@@H]2[C@@H]3C(=O)N(c4ccc(F)cc4F)C(=O)[C@@H]3CC[C@@H]12,-0.0711,0.988 (inactive),-0.356 (inactive),0.792 (inactive),-0.0611 (inactive),0.254,-0.0887,0.243,0.149,0.786
CC(C)=NOCc1ccc(-c2cc(-c3ccccc3)no2)cc1,0.102,0.517 (inactive),1.5 (inactive),-0.797 (inactive),0.275 (inactive),0.06,-0.23,0.299,-0.223,0.253
CN(C)CCCNC(=O)[C@@H]1c2ccccc2C(=O)N(Cc2cc(F)cc(C(F)(F)F)c2)[C@H]1c1ccc(CO)cc1,0.095,-1.77 (inactive),-0.101 (inactive),0.351 (inactive),0.159 (inactive),-0.621,-0.0849,0.65,-0.348,0.388
CCCNC(=O)[C@@H]1c2ccccc2C(=O)N(c2ccc(C)cn2)[C@H]1c1ccc(CO)cc1,-0.108,0.62 (inactive),0.242 (inactive),-0.412 (inactive),0.538 (inactive),-0.372,-0.108,-0.291,-0.397,-0.013
COC(=O)C1=C(C)[C@@H](O)[C@@H](C)[C@H](c2c(OC)c(OC)c(C)c(OC)c2OC)O1,0.0023,-0.0219 (inactive),0.148 (inactive),2.18 (inactive),0.0745 (inactive),0.479,-0.218,0.14,0.553,0.535
CCOC(=O)NN=C1C[C@@H](O)[C@@H](O)[C@@H]2[C@@H]3C(=O)N(C4CCCCC4)C(=O)[C@@H]3CC[C@@H]12,0.133,0.392 (inactive),0.471 (inactive),0.16 (inactive),0.366 (inactive),0.132,-0.0987,0.597,0.726,0.0717
C#CCCCON=C1C[C@@H](O)[C@@H](O)[C@@H]2[C@@H]3C(=O)N(c4cccc(Oc5ccccc5)c4)C(=O)[C@@H]3CC[C@@H]12,0.0741,0.317 (inactive),0.000705 (inactive),2.16 (inactive),0.427 (inactive),0.766,-0.128,-0.0313,0.112,0.277
COC(=O)[C@H](C)NC(=O)CCC1CC(OC(=O)NCCc2ccc(F)cc2)CC2(CCCC(COC(=O)NCC(c3ccccc3)c3ccccc3)O2)O1 (stereo not given in full),-0.073,-0.169 (inactive),-0.0102 (inactive),1.27 (inactive),-0.187 (inactive),0.688,-0.0044,-0.311,0.387,0.282
CC(C)=CCCC(C)=CCON=C1C[C@@H](O)[C@@H](O)[C@@H]2[C@@H]3C(=O)N(C[C@@H]4CCCO4)C(=O)[C@@H]3CC[C@@H]12,0.311,-0.678 (inactive),0.518 (inactive),-0.659 (inactive),-0.227 (inactive),-0.0996,-0.0933,2.06,2.01,1.73
